In the antibiotic and cytotoxicity screens of Wong et al. (2023):
Out of some 39,000 compounds screened, about 3,300 (8.5%) were called active. Many of the other results were omitted from the sample, so actives are more common in it than they were.

test system: HepG2; experiment: cytotoxicity call (relative viability < 0.9); details: 10 µM

`C[C@@H]1CN([C@@H](C)CO)C(=O)c2cccc(NC(=O)C3CCCCC3)c2O[C@H]1CN(C)Cc1ccc(Oc2ccccc2)cc1` was tested. Which cytotoxicity call did it give?
Its cytotoxicity call is “inactive”.

With `CN1CCN(C(=O)C[C@@H]2CC[C@H]3[C@H](COc4ccc(NC(=O)c5ccc(F)c(F)c5)cc4C(=O)N3C)O2)CC1` as the molecule, how does the cytotoxicity call read?
Its cytotoxicity call is “inactive”.

With `C[C@@H]1CN([C@@H](C)CO)C(=O)c2cccc(NC(=O)C3CCCCC3)c2O[C@H]1CN(C)S(=O)(=O)c1cn(C)cn1` as the molecule, how does the cytotoxicity call read?
Its cytotoxicity call is “inactive”.

With `C[C@H](CO)N1C[C@H](C)[C@@H](CN(C)C(=O)Nc2ccc3c(c2)OCO3)Oc2c(NS(=O)(=O)c3cn(C)cn3)cccc2C1=O` as the molecule, how does the cytotoxicity call read?
The cytotoxicity call was “inactive”.

For `Cc1ccc(S(=O)(=O)Nc2ccc3c(c2)C(=O)N([C@H](C)CO)C[C@H](C)[C@@H](CN(C)Cc2ccc(C(F)(F)F)cc2)OCCCC[C@H](C)O3)cc1`, which cytotoxicity call is on record?
Its cytotoxicity call is “active”.

Which cytotoxicity call does the source give for `Cc1ccc(S(=O)(=O)N(C)C[C@H]2OCCCC[C@@H](C)Oc3ccc(NC(=O)Nc4ccc(F)cc4)cc3C(=O)N([C@@H](C)CO)C[C@@H]2C)cc1` here?
The cytotoxicity call was “inactive”.

Which cytotoxicity call does the source give for `NC(=O)OCC(COC(N)=O)c1ccccc1` here?
Its cytotoxicity call is “inactive”.

With `C(=N\Cc1cccnc1)/c1c2ccccc2cc2ccccc12` as the molecule, how does the cytotoxicity call read?
The cytotoxicity call was “active”.

`Nc1cc(=O)[nH]c(=O)n1Cc1ccccc1` was tested. Which cytotoxicity call did it give?
The cytotoxicity call was “inactive”.

With `C[C@@H]1CN([C@@H](C)CO)C(=O)c2cc(NC(=O)Nc3ccccc3)ccc2O[C@@H](C)CCCCO[C@H]1CN(C)Cc1ccc(C(F)(F)F)cc1` as the molecule, how does the cytotoxicity call read?
Its cytotoxicity call is “inactive”.

How did the cytotoxicity call turn out when `Cc1ccc(S(=O)(=O)Nc2ccc3c(c2)C(=O)N([C@@H](C)CO)C[C@H](C)[C@H](CN(C)S(=O)(=O)c2ccc(C)cc2)OCCCC[C@H](C)O3)cc1` was run?
The cytotoxicity call was “active”.

With `C[C@@H]1CCCCO[C@@H](CN(C)Cc2ccc3c(c2)OCO3)[C@@H](C)CN([C@H](C)CO)C(=O)c2cc(NC(=O)Nc3ccccc3)ccc2O1` as the molecule, how does the cytotoxicity call read?
Its cytotoxicity call is “inactive”.

Which cytotoxicity call does the source give for `COc1ccc(-c2cc(=O)c3c(O)cc(O)cc3o2)cc1` here?
Its cytotoxicity call is “active”.

Which cytotoxicity call does the source give for `Cc1noc(C)c1NC(=O)N(C)C[C@H]1Oc2ncc(C#CCC(C)C)cc2C(=O)N([C@@H](C)CO)C[C@@H]1C` here?
Its cytotoxicity call is “inactive”.

With `CC1C(=O)OC2C1CCC1(C)CCC(=O)C(C)C21` (stereo not given) as the molecule, how does the cytotoxicity call read?
Its cytotoxicity call is “inactive”.

For `Cc1ccccc1S(=O)(=O)N1C[C@H](O)COC[C@H]2O[C@H](CC(=O)NCc3ccccc3Cl)CC[C@@H]21`, which cytotoxicity call is on record?
Its cytotoxicity call is “inactive”.

For `O=C(NCCN1CCOCC1)c1ccc(Cl)c(S(=O)(=O)N2CCOCC2)c1`, which cytotoxicity call is on record?
Its cytotoxicity call is “inactive”.

For `COc1ccc(CN(C)C[C@H]2Oc3c(NC(=O)Nc4ccc(C(F)(F)F)cc4)cccc3C(=O)N([C@@H](C)CO)C[C@@H]2C)cc1`, which cytotoxicity call is on record?
The cytotoxicity call was “inactive”.

How did the cytotoxicity call turn out when `N=C(N)Nc1nc(=O)c2ccccc2s1` was run?
Its cytotoxicity call is “inactive”.

How did the cytotoxicity call turn out when `C[C@H](CO)N1C[C@H](C)[C@@H](CN(C)C(=O)NC2CCCCC2)Oc2ccc(NC(=O)Cn3cnnn3)cc2C1=O` was run?
Its cytotoxicity call is “inactive”.

Which cytotoxicity call does the source give for `C[C@H](CO)N1C[C@H](C)[C@@H](CN(C)Cc2ccc3c(c2)OCO3)Oc2ncc(C#CCN(C)C)cc2C1=O` here?
The cytotoxicity call was “inactive”.

For `Cc1ccc(S(=O)(=O)Nc2ccc3c(c2)C(=O)N([C@@H](C)CO)C[C@H](C)[C@@H](CN(C)C(=O)Nc2ccc(F)cc2)OCCCC[C@@H](C)O3)cc1`, which cytotoxicity call is on record?
Its cytotoxicity call is “inactive”.

How did the cytotoxicity call turn out when `COc1ccc(S(=O)(=O)Nc2ccc3c(c2)C(=O)N([C@H](C)CO)C[C@H](C)[C@@H](CN(C)C(=O)CCC(F)(F)F)OCCCC[C@H](C)O3)cc1` was run?
Its cytotoxicity call is “inactive”.

`C[C@@H]1CN([C@@H](C)CO)C(=O)c2cc(NS(=O)(=O)c3ccccc3)ccc2O[C@@H](C)CCCCO[C@H]1CN(C)C(=O)c1ccccc1` was tested. Which cytotoxicity call did it give?
The cytotoxicity call was “inactive”.

With `C[C@H]1CN([C@@H](C)CO)C(=O)c2cc(C#CC3CCCCC3)cnc2O[C@@H]1CN(C)C(=O)c1ccncc1` as the molecule, how does the cytotoxicity call read?
Its cytotoxicity call is “inactive”.

For `COc1cccc(NC(=O)N(C)C[C@H]2Oc3cc(C#Cc4ccncc4)ccc3S(=O)(=O)N([C@H](C)CO)C[C@H]2C)c1`, which cytotoxicity call is on record?
Its cytotoxicity call is “active”.

How did the cytotoxicity call turn out when `C[C@@H]1CCCCO[C@@H](CN(C)Cc2ccc(C(F)(F)F)cc2)[C@H](C)CN([C@H](C)CO)C(=O)c2cc(NS(=O)(=O)c3ccc(F)cc3)ccc2O1` was run?
Its cytotoxicity call is “inactive”.

How did the cytotoxicity call turn out when `C[C@@H]1CN([C@H](C)CO)C(=O)c2cc(NS(=O)(=O)c3ccc(F)cc3)ccc2O[C@@H]1CN(C)S(=O)(=O)c1ccccc1` was run?
Its cytotoxicity call is “inactive”.

For `CC(C)NC(=O)N(C)C[C@@H]1Oc2cc(C#Cc3ccccn3)ccc2S(=O)(=O)N([C@@H](C)CO)C[C@H]1C`, which cytotoxicity call is on record?
Its cytotoxicity call is “inactive”.

With `COc1cc(N2CCC(N)CC2)ccc1Nc1ncc(Cl)c(-c2c[nH]c3ccccc23)n1` as the molecule, how does the cytotoxicity call read?
Its cytotoxicity call is “active”.

How did the cytotoxicity call turn out when `O=C(CCCCCCC(=O)Nc1ccc([C@H]2O[C@@H](CSc3ccncc3)C[C@H](c3ccccc3)O2)cc1)NO` was run?
Its cytotoxicity call is “inactive”.

`CN(CC(=O)NCc1ccccn1)S(=O)(=O)c1cc(Br)cnc1N` was tested. Which cytotoxicity call did it give?
The cytotoxicity call was “active”.

Which cytotoxicity call does the source give for `C[C@@H]1CCCCO[C@@H](CN(C)Cc2ccc(C(F)(F)F)cc2)[C@H](C)CN([C@@H](C)CO)C(=O)c2cc(NS(=O)(=O)c3cccs3)ccc2O1` here?
The cytotoxicity call was “inactive”.

With `CN1CCN([C@H](CNC(=O)C(=O)NCCN2CCOCC2)c2ccc(N(C)C)cc2)CC1` as the molecule, how does the cytotoxicity call read?
Its cytotoxicity call is “inactive”.

`Cc1ccc(S(=O)(=O)Nc2ccc3c(c2)C(=O)N([C@H](C)CO)C[C@H](C)[C@@H](CN(C)S(=O)(=O)c2ccc(C)cc2)OCCCC[C@@H](C)O3)cc1` was tested. Which cytotoxicity call did it give?
The cytotoxicity call was “inactive”.

For `Cc1noc(C)c1S(=O)(=O)Nc1ccc2c(c1)C(=O)N([C@H](C)CO)C[C@H](C)[C@@H](CN(C)S(=O)(=O)c1c(C)noc1C)O2`, which cytotoxicity call is on record?
Its cytotoxicity call is “inactive”.

For `C[C@@H]1CN([C@@H](C)CO)C(=O)c2cc(NC(=O)Nc3ccc(F)cc3)ccc2O[C@@H](C)CCCCO[C@@H]1CN(C)C(=O)c1ccccc1`, which cytotoxicity call is on record?
The cytotoxicity call was “inactive”.

For `C[C@H]1CN([C@@H](C)CO)C(=O)c2c(c3ccccc3n2C)-c2ccccc2CO[C@H]1CN(C)CC1CCCCC1`, which cytotoxicity call is on record?
The cytotoxicity call was “inactive”.

For `Cc1noc(C)c1S(=O)(=O)Nc1ccc2c(c1)CC(=O)N([C@@H](C)CO)C[C@@H](C)[C@@H](CN(C)C(=O)Nc1ccc3c(c1)OCO3)O2`, which cytotoxicity call is on record?
Its cytotoxicity call is “inactive”.

With `C[C@H]1CN([C@@H](C)CO)C(=O)c2cccc(NC(=O)C3CC3)c2O[C@@H]1CN(C)Cc1ccc(Oc2ccccc2)cc1` as the molecule, how does the cytotoxicity call read?
The cytotoxicity call was “inactive”.

Which cytotoxicity call does the source give for `Cc1noc(C)c1NC(=O)Nc1ccc2c(c1)CC(=O)N([C@@H](C)CO)C[C@@H](C)[C@H](CN(C)C(=O)Nc1ccc(C(F)(F)F)cc1)O2` here?
The cytotoxicity call was “inactive”.

`O=S1(=O)N[C@H](c2ccccc2)CO1` was tested. Which cytotoxicity call did it give?
Its cytotoxicity call is “inactive”.

How did the cytotoxicity call turn out when `O=C(CN1CCOCC1)NCC[C@H]1CC[C@@H](NS(=O)(=O)c2ccc(Cl)cc2)[C@@H](CO)O1` was run?
Its cytotoxicity call is “inactive”.

With `C[C@H]1CN([C@@H](C)CO)C(=O)c2cccc(NC(=O)c3ccc(-c4nccs4)cc3)c2O[C@@H]1CN(C)Cc1ccc(C(F)(F)F)cc1` as the molecule, how does the cytotoxicity call read?
Its cytotoxicity call is “active”.

Which cytotoxicity call does the source give for `C[C@@H]1CN([C@H](C)CO)C(=O)c2cccc(NC(=O)Nc3ccccc3)c2O[C@@H]1CN(C)Cc1ccc(C(=O)Nc2ccccc2N)cc1` here?
Its cytotoxicity call is “inactive”.

For `COc1ccc(S(=O)(=O)N[C@H]2C=C[C@H](CC(=O)NCCc3ccncc3)O[C@@H]2CO)cc1`, which cytotoxicity call is on record?
Its cytotoxicity call is “inactive”.

Which cytotoxicity call does the source give for `C[C@H]1CCCCO[C@H](CN(C)S(=O)(=O)c2ccc(Cl)cc2)[C@@H](C)CN([C@@H](C)CO)C(=O)c2cc(NC(=O)Nc3ccc4c(c3)OCO4)ccc2O1` here?
Its cytotoxicity call is “active”.

With `C[C@@H]1CCCCO[C@H](CN(C)Cc2ccc3c(c2)OCO3)[C@H](C)CN([C@H](C)CO)C(=O)c2cc(NS(=O)(=O)c3ccc(Cl)cc3)ccc2O1` as the molecule, how does the cytotoxicity call read?
The cytotoxicity call was “inactive”.

Which cytotoxicity call does the source give for `COc1ccc(NC(=O)N(C)C[C@H]2OCCCC[C@H](C)Oc3ccc(NS(=O)(=O)c4ccc(F)cc4)cc3C(=O)N([C@H](C)CO)C[C@@H]2C)cc1` here?
The cytotoxicity call was “inactive”.

`C[C@H]1O[C@@H](n2cc(F)c(=O)[nH]c2=O)[C@H](O)[C@@H]1O` was tested. Which cytotoxicity call did it give?
Its cytotoxicity call is “inactive”.

With `Cc1noc(C)c1NC(=O)Nc1ccc2c(c1)C(=O)N([C@@H](C)CO)C[C@@H](C)[C@@H](CN(C)C(=O)Nc1ccc(C(F)(F)F)cc1)OCCCC[C@@H](C)O2` as the molecule, how does the cytotoxicity call read?
Its cytotoxicity call is “inactive”.

Which cytotoxicity call does the source give for `CCc1nc(C(N)=O)c(Nc2ccc(N3CCC(N4CCN(C)CC4)CC3)c(OC)c2)nc1NC1CCOCC1` here?
Its cytotoxicity call is “active”.

With `C[C@@H]1CN([C@@H](C)CO)C(=O)c2cc(NS(=O)(=O)c3ccc(F)cc3)ccc2O[C@H]1CN(C)CC1CC1` as the molecule, how does the cytotoxicity call read?
Its cytotoxicity call is “inactive”.

Which cytotoxicity call does the source give for `COc1ccc(NC(=O)N(C)C[C@H]2OCCCC[C@@H](C)Oc3ccc(NS(=O)(=O)c4ccc(C)cc4)cc3C(=O)N([C@@H](C)CO)C[C@@H]2C)cc1` here?
The cytotoxicity call was “inactive”.

Which cytotoxicity call does the source give for `C[C@@H]1CN([C@@H](C)CO)C(=O)c2cc(C#Cc3ccncc3)cnc2O[C@@H]1CN(C)S(=O)(=O)c1ccccc1F` here?
Its cytotoxicity call is “inactive”.

How did the cytotoxicity call turn out when `C[C@H]1CCCCO[C@@H](CN(C)Cc2ccc(C(=O)O)cc2)[C@@H](C)CN([C@@H](C)CO)C(=O)c2cc(NC(=O)Nc3ccc(F)cc3)ccc2O1` was run?
Its cytotoxicity call is “inactive”.

How did the cytotoxicity call turn out when `C[C@@H]1CCCCO[C@@H](CN(C)C(=O)c2ccccc2)[C@H](C)CN([C@@H](C)CO)C(=O)c2cc(NS(=O)(=O)c3ccc(Cl)cc3)ccc2O1` was run?
Its cytotoxicity call is “inactive”.

For `C[C@@H]1CCCCO[C@H](CN(C)CC2CCCCC2)[C@@H](C)CN([C@H](C)CO)C(=O)c2cc(NC(=O)Nc3cccc4ccccc34)ccc2O1`, which cytotoxicity call is on record?
Its cytotoxicity call is “active”.

`O=C(C[C@H]1C=C[C@@H](NC(=O)c2ccc3c(c2)OCO3)[C@@H](CO)O1)NCc1ccc(Oc2ccccc2)cc1` was tested. Which cytotoxicity call did it give?
The cytotoxicity call was “inactive”.

`COc1ccc(S(=O)(=O)Nc2ccc3c(c2)C(=O)N([C@H](C)CO)C[C@H](C)[C@@H](CN(C)S(=O)(=O)c2cccs2)O3)cc1` was tested. Which cytotoxicity call did it give?
Its cytotoxicity call is “inactive”.

For `C[C@H]1CCCCO[C@H](CN(C)S(=O)(=O)c2cccs2)[C@@H](C)CN([C@@H](C)CO)C(=O)c2cc(NS(C)(=O)=O)ccc2O1`, which cytotoxicity call is on record?
Its cytotoxicity call is “inactive”.
